The results in this text go back to PubChem BioAssay AID1964107 (National Center for Advancing Translational Sciences (NCATS), 2024).

The structures appear in SMILES notation. Values joined by “and” are separate entries in the source; they are usually repeats but may differ in a detail not shown here. Equal values may be shown once. Among all 31,000 compounds or so, about 360 (1.2%) were called active. Entries that show only a call come without a potency. Inconclusive results (about 8%) are left out. The call rests on the fitted dose curve. The sample as a whole holds a higher share of actives than the screen did.
Potency means the concentration at half of the fitted maximal effect.

Chain of Polyprotein P1234 (Chikungunya virus (strain S27-African prototype)) (Q8JUX6 whole entry, looked up): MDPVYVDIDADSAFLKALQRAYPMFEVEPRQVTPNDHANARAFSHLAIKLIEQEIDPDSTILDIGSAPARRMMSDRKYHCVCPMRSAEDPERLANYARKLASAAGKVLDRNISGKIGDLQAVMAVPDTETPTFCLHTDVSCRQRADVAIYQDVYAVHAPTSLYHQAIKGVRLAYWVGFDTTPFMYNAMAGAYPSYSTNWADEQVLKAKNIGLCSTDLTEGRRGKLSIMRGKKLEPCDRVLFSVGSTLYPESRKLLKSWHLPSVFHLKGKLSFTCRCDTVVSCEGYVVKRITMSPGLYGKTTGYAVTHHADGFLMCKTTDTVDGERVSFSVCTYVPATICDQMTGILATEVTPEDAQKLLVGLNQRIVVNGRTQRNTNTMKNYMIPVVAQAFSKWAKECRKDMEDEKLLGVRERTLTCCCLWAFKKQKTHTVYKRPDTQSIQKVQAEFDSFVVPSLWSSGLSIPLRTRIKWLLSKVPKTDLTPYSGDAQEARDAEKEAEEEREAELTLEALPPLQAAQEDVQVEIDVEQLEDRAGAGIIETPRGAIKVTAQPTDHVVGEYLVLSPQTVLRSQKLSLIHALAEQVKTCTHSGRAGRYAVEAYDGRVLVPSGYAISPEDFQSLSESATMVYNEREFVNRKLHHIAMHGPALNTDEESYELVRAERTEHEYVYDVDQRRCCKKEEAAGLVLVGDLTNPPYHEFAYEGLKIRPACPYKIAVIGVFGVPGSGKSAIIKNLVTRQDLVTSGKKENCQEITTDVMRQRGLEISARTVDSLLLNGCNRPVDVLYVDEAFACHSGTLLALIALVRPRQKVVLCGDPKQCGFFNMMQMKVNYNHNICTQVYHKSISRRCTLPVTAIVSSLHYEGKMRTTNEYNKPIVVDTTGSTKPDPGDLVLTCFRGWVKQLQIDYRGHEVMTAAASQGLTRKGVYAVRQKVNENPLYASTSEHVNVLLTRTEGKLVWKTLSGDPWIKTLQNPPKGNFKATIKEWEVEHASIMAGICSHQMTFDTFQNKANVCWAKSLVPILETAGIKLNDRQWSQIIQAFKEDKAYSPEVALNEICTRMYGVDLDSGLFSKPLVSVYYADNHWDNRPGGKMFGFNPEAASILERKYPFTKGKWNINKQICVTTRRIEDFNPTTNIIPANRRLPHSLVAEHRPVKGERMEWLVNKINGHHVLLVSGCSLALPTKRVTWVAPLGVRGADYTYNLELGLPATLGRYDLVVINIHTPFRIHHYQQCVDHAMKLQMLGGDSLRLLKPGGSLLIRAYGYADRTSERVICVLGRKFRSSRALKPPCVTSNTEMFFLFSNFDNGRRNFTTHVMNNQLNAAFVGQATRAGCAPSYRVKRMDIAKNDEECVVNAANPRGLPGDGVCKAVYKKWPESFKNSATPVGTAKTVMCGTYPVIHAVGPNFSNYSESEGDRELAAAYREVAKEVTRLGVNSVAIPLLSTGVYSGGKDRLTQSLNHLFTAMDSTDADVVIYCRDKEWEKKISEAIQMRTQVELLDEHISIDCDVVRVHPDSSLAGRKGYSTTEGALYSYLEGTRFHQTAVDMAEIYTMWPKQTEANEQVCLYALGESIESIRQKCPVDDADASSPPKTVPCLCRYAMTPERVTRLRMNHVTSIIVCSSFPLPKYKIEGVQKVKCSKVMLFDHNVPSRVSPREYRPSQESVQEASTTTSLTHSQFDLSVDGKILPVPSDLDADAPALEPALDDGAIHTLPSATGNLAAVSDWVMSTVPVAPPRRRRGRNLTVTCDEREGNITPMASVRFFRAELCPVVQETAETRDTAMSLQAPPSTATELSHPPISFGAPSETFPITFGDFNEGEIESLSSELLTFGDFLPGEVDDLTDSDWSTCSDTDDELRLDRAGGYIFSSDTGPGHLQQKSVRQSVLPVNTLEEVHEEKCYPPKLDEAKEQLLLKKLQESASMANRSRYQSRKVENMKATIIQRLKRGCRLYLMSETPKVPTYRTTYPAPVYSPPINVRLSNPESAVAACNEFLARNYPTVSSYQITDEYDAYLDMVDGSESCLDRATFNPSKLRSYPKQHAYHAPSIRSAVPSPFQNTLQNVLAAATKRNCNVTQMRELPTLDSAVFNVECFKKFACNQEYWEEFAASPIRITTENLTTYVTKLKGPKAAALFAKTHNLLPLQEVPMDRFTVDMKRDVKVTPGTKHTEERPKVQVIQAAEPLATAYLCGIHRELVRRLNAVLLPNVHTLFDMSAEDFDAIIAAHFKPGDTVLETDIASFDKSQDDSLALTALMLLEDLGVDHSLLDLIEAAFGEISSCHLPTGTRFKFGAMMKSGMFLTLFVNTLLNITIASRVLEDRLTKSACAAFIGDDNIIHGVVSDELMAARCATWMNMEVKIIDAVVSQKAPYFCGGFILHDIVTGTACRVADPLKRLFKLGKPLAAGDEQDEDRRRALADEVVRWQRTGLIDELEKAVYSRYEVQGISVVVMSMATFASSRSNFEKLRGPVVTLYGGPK

The assay has as its target Polyprotein P1234 (Chikungunya virus (strain S27-African prototype)) (UniProt Q8JUX6). Nature of the assay: Primary qHTS for inhibitors of NSP2Pro chikungunya virus (CHIKV). Further: nearly all actives have a fitted effect of over 60% in size. Conditions: FRET peptide cleavage, fluorescence 1 h; series mostly up to 24.9 µM. The text has this:
PI: Natalia J. Martinez Ph.D. National Center for Advancing Translational Sciences (NCATS), National Institute of Health (NIH), Rockville, Maryland Chikungunya virus (CHIKV) is a mosquito-borne RNA virus that has emerged as one of the most important global arboviral threats in the last decade. Although the first CHIKV vaccine has recently been FDA approved for use in healthy adults at increased risk, to date, there are no available antiviral drugs for CHIKV infection. CHIKV nsP2 protease plays a crucial role in the processing of the viral polypeptide precursor to release enzymes required for viral replication, thus making it a promising drug target for antiviral discovery. Here, we established a high-throughput pipeline to identify small molecule inhibitors of nsP2 proteolytic activity. The pipeline is composed of a suite of 1,536-well in vitro assays to support quantitative high-throughput (qHTS) screening campaigns. Specifically, we developed a fluorescence resonance energy transfer (FRET)-based assay using a fluorogenic peptide substrate encompassing an endogenous cleavage site and purified recombinant protease domain (nsP2pro). Using this assay, we interrogated ~37,000 small molecules, including those in drug repurposing libraries as well as chemically diverse and medicinal chemistry-friendly compounds. Hits were selected for follow-up validation against full-length nsP2 and an additional peptide. FRET-based 1,536-well assays for papain, hepatitis C virus NS3-4A, and human furin proteases were implemented to characterize compound selectivity. […] Novel compounds were identified to be potential nsP2 inhibitors and molecular docking analyses were performed to explain the binding mode of selected hits. In vitro antiviral activity was evaluated for a subset of compounds using a high-throughput CHIKV infection assay. To our knowledge, the pipeline presented here is unprecedented for CHIKV antiviral discovery research.
PROTOCOL TABLE (as described by Inglese J, Shamu CE and Guy RK. 2007) SEQUENCE No. (e.g., 1, 2, 3, etc.); […] (e.g., Cells, Incubation, Reagent, etc.); VALUE; DESCRIPTION. 1; Control / Compound; 20 nL; Echo 655 acoustic dispenser, Greiner 1536-well solid bottom black plate. 2; Enzyme; 4 uL; BioRAPTR FRD liquid dispenser (Beckman Coulter). 3; Incubation; 15 min; room temperature. 4; Reagent; 4 uL; 2.5 uM Peptide 2 substrate. 5; Incubation; 1 hr; room temperature. 6; Detection; Fluorescence; WiewLux microplate reader (PerkinElmer), 525 nm excitation, 598/25 nm emission. NOTES (numbers refer to sequence numbers above). 1. Briefly, 20 nL DMSO, positive control ZnAc (20nM final concentration), and test compounds were transferred into a 1,536-well solid bottom black plate (789176-F, Greiner One) via Echo 655 acoustic dispenser (Beckman Coulter). For primary screens, compounds were tested at 7 concentrations, 1:3 dilution points ranging from 25 uM to 34 nM. Follow-up confirmatory screens were carried out at 11 concentrations, 1:3 dilution points from 25 uM to 0.42 nM. 2. Four uL nsP2pro enzyme mix (150 nM final concentration) in 10 mM Tris-HCl pH 8.0 with 0.01% Tween 20 assay buffer was dispensed into the plate using a BioRAPTR FRD liquid dispenser (Beckman Coulter). 3. The plate was incubated at room temperature (protected from light) for 15 min 4. Four microliter of peptide 2 substrate (2.5 uM final concentration) in assay buffer was added to the plate. 5. After 1 hour, plates were immediately read on a ViewLux high-throughput CCD imager (Exposure = 10 sec, Gain = High, Speed = Slow, Binning = 2X). The above assay was also incorporated in the NCATS HTS facility41, which allowed for robotic liquid and compound dispensing, microplate handling, and fluorescence reading.. REFERENCE: Inglese J, Shamu CE and Guy RK, Reporting data from high throughput screening of small molecule libraries, Nature Chemical Biology, 2007, 3(8): 438-441. doi.org/10.1038/nchembio0807-438.
(Quantitative high-throughput screening tests each substance at several concentrations.)
Turning to `CCCN1CCc2nc(N3CCN(C)CC3)ncc2C1`, the Potency entry is “inactive”. As for `CCCNC(=O)C(CC)n1nc(CC)n2c(cc3oc(C)cc32)c1=O` (centres undefined), the entry is “inactive”.

On to `CCc1noc(-c2cn(C3CCN(C(=O)C4(c5ccccc5)CC4)C3)nn2)n1` (centres undefined), for which the Potency entry is “inactive”. `COc1ccccc1CC(=O)N1CCc2c(nc3cc(-c4ccccc4Cl)[nH]n3c2=O)C1`: the Potency result was “inactive”. Turning to `Cc1c(P(=S)(c2ccccc2)c2ccccc2)[n+]2ccccc2n1CCCCc1ccccc1`, the Potency entry was “inactive”. With `O=C(Nc1ccc2ncnc(N3CCCCC3)c2c1)C1CCCCC1`, the Potency entry is “inactive”.

Take `Cc1nc(CNC(=O)[C@H]2CCC[C@@H](O)C2)nc2c1CCCC2`: the Potency result is “inactive”.

Consider `O=C1C(F)N([S+](=O)([O-])c2ccc3c(c2)OCCO3)CCN1[S+](=O)([O-])c1c(F)cccc1F` (centres undefined), for which the Potency result is “inactive”. As for `Cc1ccc(Cl)cc1NC(=O)C1CCCN(c2cnccn2)C1` (centres undefined), the entry is “inactive”; as for `C=C1C(=O)OC2C=C(C)CC/C=C(\CO)CC(O)C12` (centres undefined), “inactive”; as for `O=C(NCC(c1ccc2c(c1)OCO2)N1CCN(c2ccccc2)CC1)C(=O)Nc1ccccc1F` (centres undefined), “inactive”. Under `CCN(c1ncnc2c1cnn2-c1ccc(C)cc1)C1CCCCC1` stands “inactive”. Under `NC(=O)CN1CC2(CCC1=O)CCN(C[C@@H](O)CO)CC2` stands “inactive”; under `CCCCNc1nc(C)nc2c1nc(-c1ccccc1)n2CCCCN(CC)CC`, “inactive”; under `CCOC(=O)N1CCc2c(sc3c2c(=O)n(Cc2ccccc2)c(=O)n3CC(=O)Nc2cccc(C)c2)C1`, “inactive”.

Consider `O=C(Nc1nc(-c2ccccc2)cs1)c1ccncc1NS(=O)(=O)c1ccc(-c2ccccc2)cc1`, for which the Potency result is “inactive”.

Consider `CNC(=O)[C@@H]1C[C@@H](O)CN1C1CCN(C(=O)C2(c3ccccc3)CC2)CC1`, for which the Potency entry is “inactive”.

For the compound `Cc1cn2nc(C(=O)NC3CCCC3)cc2c(N2CCSCC2)n1`, the Potency result is “inactive”.

In the case of `N#CSc1cc(SC#N)c(N)nc1N`, the Potency was 664 nM (active) and 351 nM (active) and 1.24 µM (active). Under `Cc1ccsc1C(=O)C1CCCN(Cc2ccc(OC(C)C)c(CO)c2)C1` (centres undefined) stands “inactive”. As for `COc1cc(OC)c(NC(=O)c2ccc(Cc3cc4c(cc3C)C(C)(C)CCC4(C)C)o2)c(OC)c1`, the figure is 11.1 µM (active). With `Fc1cc(Nc2nc(-c3ccncc3)nc3ccccc23)ccc1N1CCCCC1`, the Potency entry was “inactive”.

Take `CCOC(=O)c1ccc(NC(=O)C2CC(=O)N(c3ccc(C(C)C)cc3)C2)cc1` (centres undefined): the Potency entry was “inactive”.

In the case of `COc1ccc(CNC(=O)c2cc3c(s2)CN(C2CC2)C3)cc1OC`, the Potency result is “inactive”. As for `COc1cccc(-c2cc(C(=O)N3CCN(c4ncccn4)CC3)c3cnn(C)c3n2)c1`, the entry is “inactive”; as for `CCOCCOC1CCN(S(=O)(=O)c2ccc(OC)cc2)CC1`, “inactive”; as for `CC(Nc1ncnc2ccc(-c3ccc4c(c3)OCO4)cc12)c1ccco1` (centres undefined), “inactive”. Under `N#Cc1cc(-c2nc(Nc3ccc(F)c(F)c3)c3ccccc3n2)ccn1` stands “inactive”.

Take `CCc1ccc(NC(=O)C(=O)NNC(=O)Cc2ccc(Cl)c(Cl)c2)cc1`: the Potency result is “inactive”.
